# Compounds without any hit were thinned out: in the full panel of roughly 79,000, 15% have a hit. A number with no mark means an inactive call. Calls of active or inactive are those of the source. No stated cut-off is given here; in the data, active means growth inhibition above about 70%; inactive means the rest.
# Key:
# [1] = NCI Yeast Anticancer Drug Screen. Data for the rad50 strain (AID 155);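 further: 0% = growth of vehicle-only cultures of the same strain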; settings: S. cerevisiae rad50 strain growth inhibition; at 50.0 µM; hits give high values
# Outline: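 Readout: growth inhibition relative to vehicle-treated cultures. Compound exposure was carried out in a genetically defined yeast strain deficient in DNA damage repair.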
# [2] = NCI Yeast Anticancer Drug Screen. Data for the mec2-1 strain (AID 157); settings: S. cerevisiae mec2-1 strain, at 50.0 µM, hits give high values
# Outline: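 Test agents were screened against the mec2-1 yeast strain, with defined DNA repair or cell cycle alteration. Growth was scored as inhibition against vehicle-only controls.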
# [3] = NCI Yeast Anticancer Drug Screen. Data for the sgs1 mgt1 strain (AID 161);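 further: 0% = growth of cultures given vehicle only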; settings: S. cerevisiae sgs1 mgt1 strain, at 50.0 µM, hits give high values
# Outline: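 Inhibition of yeast growth, normalised to vehicle-treated controls, is reported for a strain bearing genetic alterations in DNA damage repair.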
# [4] = NCI Yeast Anticancer Drug Screen. Data for the cln2 rad14 strain (AID 165);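 further: 0% = growth equal to vehicle treated cultures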; settings: S. cerevisiae cln2 rad14 strain, at 50.0 µM, hits give high values
# Outline: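 Growth of compound-exposed yeast (cln2 rad14 genotype) measured and expressed as inhibition relative to vehicle.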
# [5] = NCI Yeast Anticancer Drug Screen. Data for the bub3 strain (AID 167); settings: S. cerevisiae bub3 mutant strain, at 50.0 µM, hits give high values
# Outline: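 Readout: yeast growth inhibition, expressed relative to vehicle-only wells. The test organism is a mutant strain from a panel with lesions in DNA repair or checkpoint genes.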
# [6] = NCI Yeast Anticancer Drug Screen. Data for the mlh1 rad18 strain (AID 175); settings: S. cerevisiae mlh1 rad18 strain growth inhibition; at 50.0 µM; hits give high values
# Outline: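 In this whole-cell yeast screen, a strain with altered DNA damage repair is challenged with compound, and its growth is measured against matched vehicle-treated controls.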
Compound,growth inhibition [1] [%],growth inhibition [2] [%],growth inhibition [3] [%],growth inhibition [4] [%],growth inhibition [5] [%],growth inhibition [6]
CCN(CC)CCNc1ccc2ncn3c4ccccc4c(=O)c1c23,19.9,8.85,-16.1,33.1,29.1,42.9%
Cc1nc(N)nc(C)c1N=Nc1ccccc1Br,2,3.75,2.35,-42.2,5.35,-6.25%
NCCCc1ccc2oc3ccccc3c2c1,23.8,-14.2,13.9,15.5,-22.3,24.4%
CN(C)S(=O)(=O)c1c(N)ncn1C,12.7,6.85,-9.1,7.25,9.65,5%
NC1=NC=NCN1c1ccc(N)cc1,1.65,-2.65,3.85,-54.4,-3.6,5.7%
CCCCCCCCCC(=O)N/N=C/c1ccco1,51.7,59.6,63,44.9,69.4,78% (active)
COC(=O)c1ccccc1C1CN=NC12Cc1ccc3c(c1C2=O)CCC3 (configuration not stated),-0.85,-3.55,1.75,-7.3,7.1,16.7%
CCC[N+]1=C/c2ccccc2OC(=O)/C=C\1[O-],-36.9,-11.3,-14.1,-8.95,5.8,-1.1%
COc1ccc2c(c1)OCCN(C)OC2c1ccccc1 (configuration not stated),-7.65,-4.6,-10.2,0.5,11.1,-1.5%
C#CC(C)(C)Oc1cc(O)c2c(=O)c3ccccc3n(C)c2c1,-7.9,-0.35,12.2,5.3,0.2,0%
CCOC(=O)CCC(NC(=O)C(N)c1ccc([N+](=O)[O-])cc1)C(=O)NC(CCC(=O)OCC)C(=O)OCC (configuration not stated),-5.4,-7.5,1.2,0.5,-2.55,4.55%
NC(=O)N/N=C/C(Cc1ccccc1)=N/OCc1ccccc1,-6.9,-1.8,-0.45,-17.6,16.4,-1.75%
c1ccc2c(c1)NC1C3(CCC4CCCCC241)SCCS3 (configuration not stated),9.45,2.3,6.8,8.8,-2.1,-1.15%
O=C(Cc1csc(N=Nc2c(O)[nH]c3ccccc23)n1)Nc1ccccc1,-16.2,-24.4,-6.35,-8.75,-7.05,10.9%
CC1CCc2c(nc(C#N)c(=N)n2O)C1 (configuration not stated),8.25,-3.2,6.8,-40.2,-12.2,-6.75%
CC(C)(C)c1ccc(OCCCCl)c(CCl)c1,23.4,2.75,10.1,7.65,52,12.6%
O=P12N(CCN1c1ccccc1)CCN2c1ccccc1,-26.4,-34.1,-13.8,19.6,10.2,-25.5%
O=C(CC(=O)Nc1ccccc1)N/N=C/c1cc(N=Nc2ccc(Br)cc2)ccc1O,16.4,24.9,53,4.65,0.2,29%
O=C(O)c1ccc([N+](=O)[O-])cc1C(=O)c1cccs1,0.7,-7.75,4.6,-2.35,5.6,-0.05%
O=c1[nH]c2c([N+](=O)[O-])cc(Cl)cc2nc1/C=C(\O)c1cccnc1,18.4,0.7,33.8,36.2,4.25,45.1%
CC(C)(CO)NC(=O)c1cccs1,14.8,5.15,1.45,12.7,-4.35,-20%

Compound,growth inhibition [1] [%],growth inhibition [2] [%],growth inhibition [3] [%],growth inhibition [4] [%],growth inhibition [5] [%],growth inhibition [6]
CC(C)C(C)(C(N)=O)C(C)C,14.3,17.4,10.2,17.9,-1.25,-1.4%
CC1=C(O)/C(=C/C(C)CCC/C(C)=C/C=C/C(C)CCCc2ccoc2)OC1=O (configuration not stated),3.05,-4.65,2.9,23.8,7.45,3.1%
Cc1cccc(Cl)c1NC(=O)c1cccc(C(=O)Nc2c(C)cccc2Cl)c1,9.3,4.45,15.4,-30.3,-2.5,27.6%
COc1ccc(C(=O)C[n+]2cc(Br)cc3ccccc32)cc1,-3.1,11.8,1.5,22.9,-3.05,54.5%
CCOC(=O)Nc1n[nH]nc1Cl,-21.5,-10.1,25.1,-20.9,-20.1,-12.7%
NC(=O)c1c(N)nnc(-c2ccccc2)c1-c1ccccc1,-6.15,-7.65,-5.75,-25.8,-3.45,-16.2%
O=C(CC1C(=O)Nc2ccccc2S1(=O)=O)Nc1cc(Cl)ccc1Cl (configuration not stated),0.15,-30.8,7.25,15.1,4.5,-12.3%
CCCc1c(OC(=O)c2ccc([N+](=O)[O-])cc2)cccc1OC(=O)c1ccc([N+](=O)[O-])cc1,20.1,1.1,12.8,18.1,-3.95,7.55%
Nc1nn(CC(O)CO)c(=O)s1 (configuration not stated),4.85,15.7,2.4,11.8,8.1,8%
Cc1ccc(C(=O)Cc2nc3c([nH]c2=O)c(C)nn3-c2ccccc2)c(C)c1,2.6,-27.5,2.55,12.7,-0.85,4.7%
CCOC(=O)C(Cc1ccccc1Cl)(NC(C)=O)C(=O)OCC,2.1,-7.95,-0.35,-10.2,11.8,-20.1%
C/C(CCl)=N/NC(N)=S,-13.2,-2.5,-18.4,7,-11.9,-12.5%
Clc1ccc(OCCSCCCCCCCCCCSCCOc2ccc(Cl)cc2)cc1,-2,-3.4,13.9,-24,-8.7,-21.1%
Cc1ccc(S(=O)(=O)C2(NC(=O)C3CC3)CC2)cc1,-6.5,-12.1,-26.2,-11.1,-30.7,-5.7%
O=C(O)c1ccccc1C(=O)Cc1ccccc1,-14.7,-19,-6.7,-16,-29.6,-9.6%
O=S(=O)(CS(=O)(=O)c1ccc(Br)cc1)c1ccc(Br)cc1,1.4,33.1,-14.6,20.8,4.6,12%
Cc1cc(Cc2cccc3ccccc23)nc2c1ccc1ccccc12,0.85,-11.2,12.2,11,-13.9,17.6%
N#Cc1c2c(c(N3CCCCC3)n3c1nc1ccccc13)CCC2,19.4,13.9,26.8,8,19.9,19.9%
CC(C)(C)C1=NC(S)NC(CCC(=O)Nc2ccccc2[N+](=O)[O-])=C1 (configuration not stated),0.4,-8.85,-0.4,14.2,8.05,-7.4%
COc1ccccc1NC(=O)Nc1ccccc1,1.9,-4.3,3.7,-23.5,-4.65,0.3%
COc1cc(OC)c2nc(C)c3c(c2c1)SCC3,-0.5,-23.1,5.25,7.4,28.6,20%

# — PubChem BioAssay (NCI)
